Source: PubChem BioAssay (several laboratories)
VHR inh abs – VHR1 phosphatase inhibitors, primary screen, biochemical, absorbance, uHTS | AID 1654, 2009 | 290,000 compounds, 0.52% hits | Dual specificity protein phosphatase 3 (Homo sapiens), P51452 | recombinant VHR phosphatase, pNPP absorbance | inhibition, % at 13.3 µM; in the data active = inhibition above about 50%
Target sequence (P51452 whole entry, looked up): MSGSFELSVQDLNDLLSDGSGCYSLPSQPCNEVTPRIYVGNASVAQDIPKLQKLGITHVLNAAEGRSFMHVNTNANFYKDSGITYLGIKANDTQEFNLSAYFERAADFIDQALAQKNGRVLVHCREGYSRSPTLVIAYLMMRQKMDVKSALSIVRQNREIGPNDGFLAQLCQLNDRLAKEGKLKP
Vc quorum ag – inducers of Vibrio cholerae quorum light production without autoinducers, primary screen, BH1578 luxS cqsA deficient, single point. V. cholerae BH1578 lux reporter, luminescence, 6 h. activation, % at 18.7 µM. 350,000 compounds, 0.16% hits. AID 588436, 2011; in the data active = activation mostly above about 9.7%, no sharp cut-off; inconclusive = no clear call, values can overlap the other calls; inactive = mostly below about 3.7%
BioA inh-1 – M. tuberculosis BioA enzyme inhibitors, primary screen, biochemical, plate reader, single point, HTS; 7,8-diaminopelargonic acid synthase BioA (Mycobacterium tuberculosis); purified M. tuberculosis BioA enzyme; inhibition, % at 9.99 µM; 360,000 compounds, 0.096% hits; AID 602481, 2012; in the data active = inhibition above about 40%; inconclusive = no clear call, values can overlap the other calls
TcdB inh – TcdB glycohydrolase inhibitors, primary screen, biochemical, single point, plate reader; inhibition, % at 9.99 µM; AID 652162, 2013; TcdB glycohydrolase enzymatic assay; 350,000 compounds, 0.24% hits; in the data active = inhibition above about 10%
PfHsp40 rescue – rescue of yeast from PfHsp40 toxicity, primary screen, S. cerevisiae, ATP luminescence. S. cerevisiae expressing PfHsp40, growth rescue. growth rescue, % at 12.5 µM. 340,000 compounds, 0.68% hits; in the data active = growth rescue above about 28%, passing the limit was not always enough; inconclusive = no clear call, values can overlap the other calls;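 also: yeast W303a lacking pdr1 and pdr3 grown in galactose medium; growth measured after three days at 30 °C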
Y pestis TopoI – Yersinia pestis topoisomerase I inhibitors, primary screen, biochemical, cleavage product accumulation, plate reader, single point | DNA topoisomerase I (Yersinia pestis CO92) | Y. pestis Topo-I cleavage product accumulation | activity, % at 10 µM | 360,000 compounds, 0.064% hits | AID 504884, 2011; in the data active = activity above about 50%, passing the limit was not always enough; inconclusive = no clear call, values can overlap the other calls
BioA inh-2 – Mtb BioA enzyme inhibitors, dose response, biochemical, plate reader, cherry-pick samples, set 03 | shares compounds with BioA inh-1 | 310 tested, under 10 active | purified BioA enzyme | max activity, %;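 also: top concentration of the dilution series was 10 µM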
Target sequence (P9WQ81 whole entry, looked up): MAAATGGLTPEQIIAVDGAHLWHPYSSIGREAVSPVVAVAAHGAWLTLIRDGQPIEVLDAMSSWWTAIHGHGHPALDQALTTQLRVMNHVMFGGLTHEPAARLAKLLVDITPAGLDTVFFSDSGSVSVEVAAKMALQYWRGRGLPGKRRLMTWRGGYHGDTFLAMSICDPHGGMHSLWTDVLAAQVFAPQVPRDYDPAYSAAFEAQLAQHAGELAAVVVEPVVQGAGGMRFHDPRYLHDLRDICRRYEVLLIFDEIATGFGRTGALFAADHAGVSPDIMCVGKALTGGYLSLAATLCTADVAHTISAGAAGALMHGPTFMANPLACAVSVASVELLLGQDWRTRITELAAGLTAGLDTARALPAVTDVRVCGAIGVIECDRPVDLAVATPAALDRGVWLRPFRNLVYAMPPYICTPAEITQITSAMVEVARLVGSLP
HepG2 tox 2 – cytotoxicity in HepG2 cells, dose response, cytotoxicity control, cell-based, plate reader, cherry-pick, two tests | 310 tested, under 10 active | shares compounds with BioA inh-1 | max activity, %
NIH3T3 tox 5 – cytotoxicity in NIH3T3 fibroblasts, dose response, cytotoxicity control, cell-based, plate reader, cherry-pick, two tests; 310 tested, under 10 active; activity change, negative = cytotoxicity, % at 26 µM; shares compounds with BioA inh-1
The depositor's hits bear a star; [ ] = dose if it differs, or a comment. Rows were chosen to be rich in hits. Some 1.2% of all compounds tested hit in one or more screens of this group. Unless noted, no rule for the calls is given here.

Screening CN(c1ccc(C(=O)Nc2cccnc2)cc1)S(C)(=O)=O returned VHR inh abs 5, Vc quorum ag inactive, BioA inh-1 19, PfHsp40 rescue -1 and Y pestis TopoI -3.
Cc1ccc(Cc2c(C)nc3nc(SCC(=O)NCCCN4CCCCC4)nn3c2C)cc1 was read as VHR inh abs 49, Vc quorum ag -1, BioA inh-1 54*, TcdB inh -1, PfHsp40 rescue -1, Y pestis TopoI 12, BioA inh-2 -2, HepG2 tox 2 -12 and NIH3T3 tox 5 10.
Screening O=C(NCc1nnc2c3ccccc3c(-c3ccccc3)nn12)c1ccccc1Cl returned VHR inh abs 2, Vc quorum ag inactive, BioA inh-1 3, TcdB inh 0, PfHsp40 rescue 0 and Y pestis TopoI 3.
Cn1c(=O)oc2cc(S(=O)(=O)Nc3ccccc3O)ccc21 was read as VHR inh abs 20, Vc quorum ag 0, BioA inh-1 1, TcdB inh 1, PfHsp40 rescue 0 and Y pestis TopoI 0.
Screening O=C(CCCC(=O)Nc1cccc(Br)c1)N/N=C/c1cc([N+](=O)[O-])ccc1O returned VHR inh abs -5, Vc quorum ag inactive, BioA inh-1 1, TcdB inh 1, PfHsp40 rescue 0 and Y pestis TopoI -13.
Screening N#CCCS(=O)(=O)c1ccc(N)cc1 returned VHR inh abs 21, Vc quorum ag inactive, PfHsp40 rescue 1 and Y pestis TopoI -10.
Screening COc1cc(/C=C/CN2CCC(Oc3ccc(C(=O)N4CCCC4)cc3)CC2)ccc1O returned VHR inh abs -17, Vc quorum ag -1, BioA inh-1 -1, TcdB inh 5, PfHsp40 rescue 0 and Y pestis TopoI 29.
Screening COCC(=O)N1CC[C@@H]2[C@@H](CO)N(C)c3ccc(-c4ccc(F)cc4)cc3[C@@H]21 returned BioA inh-1 61*, BioA inh-2 -6, HepG2 tox 2 inactive and NIH3T3 tox 5 1.
For CCCc1c(OCCCOc2ccc(OCC(=O)O)cc2)ccc(C(C)=O)c1O the results were Vc quorum ag -1, BioA inh-1 79*, TcdB inh 1, PfHsp40 rescue 2, Y pestis TopoI 6, BioA inh-2 -8, HepG2 tox 2 7 and NIH3T3 tox 5 2.
For CCc1nc2ccc(Br)cc2c(=O)n1-c1ccccc1C(F)(F)F the results were Vc quorum ag inactive, BioA inh-1 60*, TcdB inh 2, PfHsp40 rescue 6, Y pestis TopoI -1, BioA inh-2 -7, HepG2 tox 2 inconclusive and NIH3T3 tox 5 1.
`O=C(c1ccc(Br)s1)N1CCN(Cc2ccc3c(c2)OCO3)CC1` gave VHR inh abs 19, Vc quorum ag 1, BioA inh-1 59*, PfHsp40 rescue 1, Y pestis TopoI 36, BioA inh-2 -9, HepG2 tox 2 -7 and NIH3T3 tox 5 -7.
COC(=O)[C@@H]1[C@@H](CO)[C@@H]2Cn3c(ccc(-c4ccccc4)c3=O)[C@@H]2N1Cc1cccc(F)c1 was read as BioA inh-1 42*, TcdB inh 0, BioA inh-2 5, HepG2 tox 2 inactive and NIH3T3 tox 5 -7.
`Cc1cc(C(=O)CSc2nncs2)c(C)n1-c1ccc2c(c1)OCO2` gave VHR inh abs 9, Vc quorum ag inactive, BioA inh-1 49*, PfHsp40 rescue 0, Y pestis TopoI 35, BioA inh-2 -10, HepG2 tox 2 10 and NIH3T3 tox 5 -6.
O=C(c1cccc(F)c1)N1CC[C@@H]2[C@H](CO)Nc3ccc(-c4cccc(F)c4)cc3[C@@H]21 was read as BioA inh-1 41*, BioA inh-2 -6, HepG2 tox 2 inactive and NIH3T3 tox 5 -7.
`CCNC(=O)[C@@H]1[C@@H](CO)[C@@H]2Cn3c(ccc(-c4cccnc4)c3=O)[C@@H]2N1Cc1ccc2c(c1)OCO2` gave BioA inh-1 64*, TcdB inh 1, BioA inh-2 3, HepG2 tox 2 inactive and NIH3T3 tox 5 6[23.5 µM].
For CCC(=O)N1CC[C@@H]2[C@@H](CO)N(C)c3ccc(-c4cccc(F)c4)cc3[C@@H]21 the results were BioA inh-1 68*, BioA inh-2 9, HepG2 tox 2 inactive and NIH3T3 tox 5 -7.
`C[C@@H](C(=O)N1CCN(Cc2ccc3c(c2)OCO3)CC1)n1nnc2ccccc2c1=O` gave VHR inh abs -12, Vc quorum ag 1, BioA inh-1 70*, TcdB inh 1, PfHsp40 rescue -1, Y pestis TopoI 0, BioA inh-2 -9, HepG2 tox 2 -10 and NIH3T3 tox 5 -2.
Screening COc1ccc2c(c1)c(C(=O)CN1CCC3(CC1)OCCO3)c(C)n2Cc1ccccc1 returned VHR inh abs 18, Vc quorum ag inactive, BioA inh-1 59*, PfHsp40 rescue 0, Y pestis TopoI 17, BioA inh-2 -6, HepG2 tox 2 -8 and NIH3T3 tox 5 -10.
For O=C(Nc1cccnc1)c1ccc(N2CCCC2)c([N+](=O)[O-])c1 the results were VHR inh abs 23, Vc quorum ag 2, BioA inh-1 72*, TcdB inh -1, PfHsp40 rescue 2, Y pestis TopoI 1, BioA inh-2 -7, HepG2 tox 2 -12 and NIH3T3 tox 5 1.
`CCCCNc1cc(C)nc(N2CCOCC2)n1` gave VHR inh abs -2, Vc quorum ag inactive, BioA inh-1 5, PfHsp40 rescue 0 and Y pestis TopoI 0.
Cc1ccc(CN(C(=O)c2ccccc2C)C2CCS(=O)(=O)C2)o1 (stereo not drawn) was read as VHR inh abs 25, Vc quorum ag inactive, BioA inh-1 0, TcdB inh 3, PfHsp40 rescue 2 and Y pestis TopoI 12.
`COc1cnc(-c2ccccn2)nc1Oc1ccccc1` gave VHR inh abs 12, Vc quorum ag inactive, BioA inh-1 2, TcdB inh 0, PfHsp40 rescue 2 and Y pestis TopoI 1.
For O=C(c1cccc(F)c1)N1CC[C@@H]2[C@H]1c1cc(-c3cccc(F)c3)ccc1N[C@@H]2CO the results were BioA inh-1 73*, BioA inh-2 7, HepG2 tox 2 inactive and NIH3T3 tox 5 -11[23.5 µM].
